# From PubChem BioAssay (Tox21)
# The source made the active and inactive calls. The call rests on the fitted dose curve; in most records, active means well fitted activation curve with a large enough effect in the signal ratio in the repeat runs (not every such curve was filed as active); inconclusive means weak or mixed curves, or effect the other way; inactive means no such curve, though single readings can be large or run the other way; the % refers to the signal ratio.
# Target: Glucocorticoid receptor (Homo sapiens) (UniProt P04150)
# Sequence (P04150 whole entry, looked up): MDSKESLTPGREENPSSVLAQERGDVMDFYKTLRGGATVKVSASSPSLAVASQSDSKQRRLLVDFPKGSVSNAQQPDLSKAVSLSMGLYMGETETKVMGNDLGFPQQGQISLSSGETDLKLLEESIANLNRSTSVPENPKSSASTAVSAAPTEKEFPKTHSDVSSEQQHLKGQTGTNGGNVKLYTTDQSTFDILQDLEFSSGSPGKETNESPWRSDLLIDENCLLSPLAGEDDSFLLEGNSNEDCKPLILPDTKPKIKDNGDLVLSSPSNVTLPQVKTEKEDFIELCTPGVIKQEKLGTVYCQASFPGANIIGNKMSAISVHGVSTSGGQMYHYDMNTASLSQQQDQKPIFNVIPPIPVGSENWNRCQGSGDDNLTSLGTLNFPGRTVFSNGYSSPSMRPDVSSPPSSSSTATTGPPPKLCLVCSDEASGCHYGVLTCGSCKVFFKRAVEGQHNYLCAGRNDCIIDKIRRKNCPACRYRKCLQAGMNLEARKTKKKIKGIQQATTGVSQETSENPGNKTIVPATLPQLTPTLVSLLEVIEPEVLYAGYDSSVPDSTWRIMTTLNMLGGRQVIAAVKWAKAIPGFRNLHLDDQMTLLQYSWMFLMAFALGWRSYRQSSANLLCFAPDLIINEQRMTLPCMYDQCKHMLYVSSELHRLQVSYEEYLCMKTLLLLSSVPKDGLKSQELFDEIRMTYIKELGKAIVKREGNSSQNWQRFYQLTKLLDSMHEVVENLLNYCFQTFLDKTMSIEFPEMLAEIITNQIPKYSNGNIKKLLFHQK
# Experiment: qHTS assay to identify small molecule agonists of the glucocorticoid receptor (GR) signaling pathway (AID 720691)
# Details: GR-bla HeLa, beta-lactamase reporter ratio, 18 h; activation: at 62.4 µM (top of the series)
# From the text: U.S. Tox21 Program National Center for Advancing Translational Sciences [NCATS] NIH Chemical Genomics Center [NCGC] U.S. Environmental Protection Agency [EPA] National Institutes of Environmental Health Sciences [NIEHS] National Toxicology Program [NTP] U.S. Food and Drug Administration [FDA] Tox21 Assay Overview: The Glucocorticoid receptor (GR) is one of the members of the nuclear receptor family of ligand-dependent transcription factors. GR plays a critical role in carbohydrate, protein and lipid metabolisms and programmed cell death. CellSensor GR-bla HeLa cell line (Invitrogen) contains a beta-lactamase reporter gene under the control of the glucocorticoid response element stably integrated into HeLa cells, a cervical cancer cell line that expresses glucocorticoid receptor. The activation of the reporter gene under culture conditions can be detected by fluorescence intensity. This cell line has been used to screen the Tox21 10K compound library and to identify the compounds that activate the GR signaling.
# Tox21 Assay Protocol Summary: The GR-bla HeLa cells were dispensed at 1500 cells/6 ul/well in 1536-well black wall/clear bottom plates using a Multidrop Combi (ThermoFisher Scientific, Waltham, MA) dispenser. After the assay plates were incubated at a 37 C/5% CO2 incubator for 4 hours, 23 nL of compounds dissolved in DMSO, positive controls or DMSO only was transferred to the assay plate by a pintool station (Kalypsys, San Diego, CA). The plates were incubated at 37 C for 18 hours. After 1 uL of LiveBLAzerTM B/G FRET substrate was added using a Flying Reagent Dispenser (Aurora Discovery, San Diego, CA), the plates were incubated at room temperature for 2 hours, and fluorescence intensity was measured by an Envision plate reader (PerkinElmer, Shelton, CT).
# On the % scale 0 is the no-effect control and ±100 the full control effect; potency means the concentration at half of the fitted maximal effect.
Structure (SMILES),activation,Potency
CN(C)CCCN1c2ccccc2Sc2ccc(C(F)(F)F)cc21,30.9% (inactive),
CN1[C@@H]2CC[C@H]1CC(OC(=O)C(CO)c1ccccc1)C2 (stereo not given in full),,inactive
CCOC(=O)[C@@](C)(N)Cc1ccc(O)c(O)c1,0.172% [at 29.2 µM] (inactive),
CCO[Si](CCCSSSSCCC[Si](OCC)(OCC)OCC)(OCC)OCC,-6.33% (inactive),
C1CC(COCC2CO2)CCC1COCC1CO1 (stereo not given),11.9% (inactive),
CCN(CC)CCNc1ccc(CO)c2sc3ccccc3c(=O)c12,,19 µM (active)
CCN1CCN(c2cc(-c3ccc(F)cc3)c3c(n2)CCCCCC3)CC1,-1.89% (inactive),
COc1ccc2sc(C(=O)Nc3nnn[nH]3)c(OC(C)C)c2c1,-4.74% (inactive),
C=C(C)C(=O)OCCC[Si](Cl)(Cl)Cl,0.0238% [at 79.2 µM] (inactive),
O=C1Nc2ccc(Cl)cc2[C@@](C#CC2CC2)(C(F)(F)F)O1,13.5% (inactive),
Nc1cc(Cl)c([N+](=O)[O-])cc1O,-4.54% (inactive),
c1cc2c3c(c1)ccc1cccc(c13)C2,0.311% [at 79.2 µM] (inactive),
CCCCOC(=O)C(C)CC (stereo not given),6.38% (inactive),
O=C(O)Cc1ccc(OCCNC[C@H](O)c2ccccc2)cc1,0.3% (inactive),
C/C=C/C=N/NC(=O)c1ccncc1,-2.23% (inactive),
O=C(O)CC(=O)O,1.7% (inactive),
C[Si](C)(C)Cl,1.62% (inactive),
CC(C(O)c1ccccc1)N(C)CCOC(c1ccccc1)c1ccccc1 (stereo not given),-3.72% (inactive),
CCCCOc1ccc(C(=O)CCN2CCCCC2)cc1,-0.408% [at 29.2 µM] (inactive),
CCc1cccc(C)c1,-2.38% [at 79.2 µM] (inactive),

Structure (SMILES),activation,Potency
CCCN(CCc1cccs1)[C@H]1CCc2c(O)cccc2C1,-2.08% (inactive),
O=C(Nc1ccc(Cl)c(Cl)c1)c1cc(Cl)cc(Cl)c1O,11.6% [inconclusive] (active),
CNC(=S)NN,-4.63% (inactive),
CCOC(=O)N1CCC(=C2c3ccc(Cl)cc3CCc3cccnc32)CC1,6.06% (inactive),
C=CC(=O)OCCC#N,3.42% [at 79.2 µM] (inactive),
O=S(=O)(O)CCCN1CCOCC1,-0.375% (inactive),
Nc1ccc2cc3ccc(N)cc3nc2c1,,6.16 µM (active)
Oc1ccc(-c2ccccc2)c(Cl)c1,-1.53% (inactive),
CC1(C)C(=O)N(Br)C(=O)N1Br,-0.0706% (inactive),
NC1(c2ccc(-c3nc4ccn5c(=O)[nH]nc5c4cc3-c3ccccc3)cc2)CCC1,-7.62% (inactive),
COC(=O)[C@]1(C)CCC[C@@]2(C)[C@H]1CC=C1C=C(C(C)C)CC[C@@H]12,0.12% (inactive),
CCCCNc1c(C(=O)OCC)c(C)nc2c1cnn2CC,-0.0589% (inactive),
Cc1ccc(N)cc1O,6.27% (inactive),
CC(O)C#CC(C)O (stereo not given),1.78% (inactive),
N[C@@H](CSSC[C@H](N)C(=O)O)C(=O)O,2.66% (inactive),
Cc1c(C(=O)O)cccc1[N+](=O)[O-],-1.81% [at 79.2 µM] (inactive),
Cc1ccc2ccc3cccc4ccc1c2c34,1.31% (inactive),
NCCCC(O)(P(=O)(O)O)P(=O)(O)O,-0.169% (inactive),
S=C(SSSSSSC(=S)N1CCCCC1)N1CCCCC1,-0.143% [at 29.2 µM] (inactive),
Brc1ccccc1-c1ccccc1,4.87% (inactive),
